Data published in PubChem BioAssay.
The source made the active and inactive calls. Unless noted, how the calls were made is not given here.

Columns and labels:
[1] = compounds binding Alexa647 anti-His antibody – biochemical, small-molecule microarray, 635 nm fluorescence, artefact control for SMM control protein annotation, primary screen (AID 1128); details: higher = more signal;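 further: score merges feature fluorescence with signal-to-noise for each printed compound spot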
[2] = tested on: Human papillomavirus type 1a E7 protein (residues 1-88); assay: HPV1a E7 small-molecule binders, primary screen, biochemical, small-molecule microarray, residues 1-88, 635 nm (AID 1129); details: small-molecule microarray binding, fluorescence 635 nm; higher = more signal
[3] = molecular target: Focal adhesion kinase 1 (Homo sapiens) (UniProt Q05397); assay: PTK2 protein binding on printed compound slides – biochemical, small-molecule microarray, 635/667 nm fluorescence, BSA, DTT, primary screen (AID 1130); details: 635 nm fluorescence, higher = more signal;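 further: composite of spot emission at 667 nm and signal to noise over triplicate slides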
Chain of Focal adhesion kinase 1 (Homo sapiens) (Q05397 whole entry, looked up): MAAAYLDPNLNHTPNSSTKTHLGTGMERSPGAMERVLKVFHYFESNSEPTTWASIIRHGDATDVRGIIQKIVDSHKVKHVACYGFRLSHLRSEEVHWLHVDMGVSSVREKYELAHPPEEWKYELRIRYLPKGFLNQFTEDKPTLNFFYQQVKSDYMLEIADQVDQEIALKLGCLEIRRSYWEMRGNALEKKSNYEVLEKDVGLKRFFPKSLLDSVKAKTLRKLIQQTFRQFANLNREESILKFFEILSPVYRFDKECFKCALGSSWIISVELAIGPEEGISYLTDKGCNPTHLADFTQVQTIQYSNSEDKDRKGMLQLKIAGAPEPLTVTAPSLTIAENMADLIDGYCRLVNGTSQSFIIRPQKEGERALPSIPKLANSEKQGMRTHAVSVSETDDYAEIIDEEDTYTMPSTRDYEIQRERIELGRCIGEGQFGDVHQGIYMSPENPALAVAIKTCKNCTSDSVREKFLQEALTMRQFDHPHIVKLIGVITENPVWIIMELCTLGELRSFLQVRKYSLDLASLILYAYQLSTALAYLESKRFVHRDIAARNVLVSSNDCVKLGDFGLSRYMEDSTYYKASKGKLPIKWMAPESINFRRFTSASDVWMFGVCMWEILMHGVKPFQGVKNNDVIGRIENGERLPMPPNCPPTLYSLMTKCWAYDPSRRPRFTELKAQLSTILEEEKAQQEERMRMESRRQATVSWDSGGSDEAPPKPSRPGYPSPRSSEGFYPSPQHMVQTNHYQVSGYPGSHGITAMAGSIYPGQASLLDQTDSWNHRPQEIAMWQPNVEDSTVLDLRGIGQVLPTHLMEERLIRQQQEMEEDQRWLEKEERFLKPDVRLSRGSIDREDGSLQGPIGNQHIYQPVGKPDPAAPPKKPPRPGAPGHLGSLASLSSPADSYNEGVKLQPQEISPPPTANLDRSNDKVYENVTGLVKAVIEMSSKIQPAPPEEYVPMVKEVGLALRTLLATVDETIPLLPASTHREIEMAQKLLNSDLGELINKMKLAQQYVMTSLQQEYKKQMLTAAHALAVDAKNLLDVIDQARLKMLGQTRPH

[4] = tested on: Fibrinogen (Alexa647-labelled); assay: Alexa647-fibrinogen binding to printed small molecules – biochemical, small-molecule microarray, 635/667 nm fluorescence, artefact control for SMM control-protein annotation, profiling panel (AID 1131); details: fibrinogen-A647 binding fluorescence, higher = more signal;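 further: z-score merges 667 nm fluorescence with per-spot signal-to-noise over triplicate slides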
[5] = molecular target: Follistatin (Homo sapiens) (UniProt P19883); assay: FST protein binding to printed compounds – biochemical, small-molecule microarray, 635/667 nm fluorescence, primary screen (AID 1132); details: 635 nm fluorescence, higher = more signal
Chain of Follistatin (Homo sapiens) (P19883 whole entry, looked up): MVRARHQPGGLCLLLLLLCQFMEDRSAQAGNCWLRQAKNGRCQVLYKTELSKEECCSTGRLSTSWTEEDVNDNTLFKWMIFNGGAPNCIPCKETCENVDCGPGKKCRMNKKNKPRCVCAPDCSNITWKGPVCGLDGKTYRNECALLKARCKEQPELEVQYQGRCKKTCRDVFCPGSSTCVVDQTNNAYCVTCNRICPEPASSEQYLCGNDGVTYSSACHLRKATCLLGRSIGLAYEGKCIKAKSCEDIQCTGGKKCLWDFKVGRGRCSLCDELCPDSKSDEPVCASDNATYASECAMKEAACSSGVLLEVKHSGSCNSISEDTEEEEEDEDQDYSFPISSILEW

[6] = molecular target: Fibroblast growth factor 2 (Homo sapiens) (UniProt P09038); assay: basic fibroblast growth factor binding to printed compounds – biochemical, small-molecule microarray, 635/667 nm fluorescence, primary screen (AID 1133); details: FGF2, fluorescence 635/667, higher = more signal
Chain of Fibroblast growth factor 2 (Homo sapiens) (P09038 whole entry, looked up): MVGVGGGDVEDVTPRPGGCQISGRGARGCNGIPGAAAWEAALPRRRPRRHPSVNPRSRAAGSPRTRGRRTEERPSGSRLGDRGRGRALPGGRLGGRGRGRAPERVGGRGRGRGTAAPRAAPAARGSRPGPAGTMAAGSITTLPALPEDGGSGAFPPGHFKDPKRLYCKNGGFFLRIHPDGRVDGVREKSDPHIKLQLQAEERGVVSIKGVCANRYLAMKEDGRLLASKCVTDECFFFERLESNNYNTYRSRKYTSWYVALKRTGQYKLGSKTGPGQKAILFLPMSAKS

[7] = JC-1 mitochondrial potential readout, lung cancer cells – cell-based, A549, JC-1 fluorescence, basal, 24 h, 100 nL, profiling panel (AID 1138); details: higher = more signal;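 further: A549 lung adenocarcinoma cells under basal conditions with no added stimulus; test concentration not given here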
Lefty1 = Lefty1 protein binding to printed compounds – biochemical, small-molecule microarray, 635/667 nm fluorescence, primary screen (AID 1139); details: fluorescence 635/667, higher = more signal
[8] = tested on: wheat germ agglutinin (Triticum aestivum), Alexa647-labelled; assay: Alexa647-WGA lectin binding to printed small molecules – biochemical, small-molecule microarray, 635/667 nm fluorescence, artefact control for SMM control-protein annotation, profiling panel (AID 1140); details: WGA-A647 binding, 635 nm fluorescence, higher = more signal;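 further: score merges 667 nm feature emission with signal to noise over triplicate slides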
[9] = molecular target: Luciferin 4-monooxygenase (Photinus pyralis) (UniProt P08659); assay: inhibition of purified Photinus pyralis luciferase – biochemical, luminescence, purified enzyme, 2006 set, primary screen (AID 1141); details: purified firefly luciferase, SteadyGlo luminescence, 30 min; higher = more signal, called active from +8 up or from −8 down;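 further: cell-free assay with purified firefly luciferase at 100 ng per well in PBS; test concentration not given here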
Chain of Luciferin 4-monooxygenase (Photinus pyralis) (P08659 whole entry, looked up): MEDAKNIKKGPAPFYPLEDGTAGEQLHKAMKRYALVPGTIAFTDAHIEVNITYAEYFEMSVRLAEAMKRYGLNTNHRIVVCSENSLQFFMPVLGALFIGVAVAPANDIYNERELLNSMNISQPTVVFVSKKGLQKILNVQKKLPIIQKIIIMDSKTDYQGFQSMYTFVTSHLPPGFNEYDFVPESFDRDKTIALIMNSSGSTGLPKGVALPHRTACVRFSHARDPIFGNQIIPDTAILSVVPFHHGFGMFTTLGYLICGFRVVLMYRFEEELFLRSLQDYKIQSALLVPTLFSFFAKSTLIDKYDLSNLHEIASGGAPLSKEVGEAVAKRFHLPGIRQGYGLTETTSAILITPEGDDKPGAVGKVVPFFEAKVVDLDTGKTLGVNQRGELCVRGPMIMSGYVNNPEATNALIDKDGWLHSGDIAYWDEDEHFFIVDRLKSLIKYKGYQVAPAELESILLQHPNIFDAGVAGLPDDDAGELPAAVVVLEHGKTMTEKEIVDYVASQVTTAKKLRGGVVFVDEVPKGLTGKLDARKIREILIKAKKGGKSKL

[10] = tested on: Wnt5a (protein binding on small-molecule microarray); assay: small molecules binding Wnt5a protein – biophysical, small-molecule microarray, 635/667 nm fluorescence, primary screen (AID 1142); details: 635 nm fluorescence, higher = more signal;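 further: fluorescence read at 667 nm with signal to noise per printed feature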
[11] = ATP-based viability of Huh7 replicon cells – cell-based, CellTiter-Glo luminescence, basal, 48 h, cytotoxicity control for HCV replication inhibitor project, primary screen (AID 1143); details: higher = more signal, called active from +8 up or from −8 down;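 further: Huh7 hepatoma cells carrying a hepatitis C replication reporter with no stimulus; test concentration not given here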
[12] = Pseudomonas biofilm growth suppression – PAO1 strain, BacTiter-Glo luminescence, LB-PBS, primary screen (AID 1144); details: P. aeruginosa PAO1 biofilm, 12 h, higher = more signal
[13] = basal CRE-LacZ reporter activity in PC12 – cell-based, unstimulated, primary screen (AID 1145); details: no forskolin, luminescence, 4.5 h, higher = more signal, called active from +8 up or from −8 down
[14] = forskolin-driven CRE-LacZ activity in PC12 – cell-based, CRE-LacZ reporter, forskolin-stimulated, primary screen (AID 1146); details: luminescence, 4.5 h, higher = more signal, called active from +8 up or from −8 down;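 further: PC12 cells with 6xCRE LacZ reporter stimulated by forskolin 10 µM; beta-galactosidase reporter signal reflecting CREB driven transcription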
[15] = molecular target: Streptavidin (Streptomyces avidinii) (UniProt P22629); assay: compounds binding control protein streptavidin – biophysical, small-molecule microarray, 635/667 nm fluorescence, artefact control for SMM compound annotation, primary screen (AID 1147); details: higher = more signal;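 further: signal reflects streptavidin binding to arrayed compounds as a control protein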
Chain of Streptavidin (Streptomyces avidinii) (P22629 whole entry, looked up): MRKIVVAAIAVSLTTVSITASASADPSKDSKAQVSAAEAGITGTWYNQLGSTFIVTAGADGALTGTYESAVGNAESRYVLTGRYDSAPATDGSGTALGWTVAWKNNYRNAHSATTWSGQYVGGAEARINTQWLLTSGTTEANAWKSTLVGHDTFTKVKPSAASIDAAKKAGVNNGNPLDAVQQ

[16] = probe aInhba binding on compound microarray – biochemical, small-molecule microarray, 635/667 nm fluorescence, primary screen (AID 1148); details: higher = more signal;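 further: score merges 667nm spot fluorescence with signal-to-noise for antibody binding to printed compounds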
Torsin-1A (Homo sapiens) [17] = molecular target: Torsin-1A (Homo sapiens) (UniProt O14656); assay: TOR1A wild-type binding on microarray – cell lysate, small-molecule microarray, lysate, 635/667 nm, primary screen (AID 1149); details: COS7 hTOR1A-WT lysate, 635 nm fluorescence, higher = more signal
Chain of Torsin-1A (Homo sapiens) (O14656 whole entry, looked up): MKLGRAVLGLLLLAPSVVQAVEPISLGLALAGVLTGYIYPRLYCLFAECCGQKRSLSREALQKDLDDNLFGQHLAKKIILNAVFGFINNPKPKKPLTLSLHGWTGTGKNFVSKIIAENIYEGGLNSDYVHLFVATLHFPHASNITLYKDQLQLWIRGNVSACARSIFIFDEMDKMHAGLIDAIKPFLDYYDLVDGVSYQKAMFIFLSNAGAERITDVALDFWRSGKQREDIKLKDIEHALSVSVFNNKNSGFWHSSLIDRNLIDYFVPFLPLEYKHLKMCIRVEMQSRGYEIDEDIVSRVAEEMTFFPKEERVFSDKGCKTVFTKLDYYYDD

Torsin-1A (Homo sapiens) [18] = molecular target: Torsin-1A (Homo sapiens) (UniProt O14656); assay: torsin A mutant lysate binding on microarrays – cell lysate, small-molecule microarray, COS7 lysate, 635/667 nm fluorescence, primary screen (AID 1150); details: COS7 hTOR1A mutant lysate, 635 nm fluorescence, higher = more signal;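 further: score pools 667 nm emission and signal to noise measuring lysate protein binding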
[19] = tested on: Sonic hedgehog protein (Shh); assay: Sonic hedgehog microarray binding compounds – biochemical, small-molecule microarray, 635/667 nm fluorescence, primary screen (AID 1151); details: 635 nm fluorescence, higher = more signal;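 further: Shh protein binding to compounds spotted on small-molecule microarray slides; score combines spot fluorescence intensity with signal-to-noise across triplicate slides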

SMILES	composite z-score [1]	composite z-score [2]	composite z-score [3]	composite z-score [4]	composite z-score [5]	composite z-score [6]	z-score [7]	composite z-score (Lefty1)	composite z-score [8]	z-score [9]	composite z-score [10]	z-score [11]	z-score [12]	z-score [13]	z-score [14]	composite z-score [15]	composite z-score [16]	composite z-score (Torsin-1A (Homo sapiens) [17])	composite z-score (Torsin-1A (Homo sapiens) [18])	composite z-score [19]
C=CCC(OC(C)=O)[C@@H]1[C@@H](N(Cc2cc3ccccc3o2)C(=O)Cc2ccc(OC)cc2)c2cc(OCCCO)ccc2N1C(=O)Cc1ccc2ccccc2c1 (stereo not given in full)	0.305	-0.866	0.102	0.136	0.279	-0.662	0.432	-0.173	0.116	-0.1 (inactive)	-0.211	-0.392 (inactive)	0.334 (inactive)	1.25 (inactive)	0.775 (inactive)	0.0489	-0.155	-0.773	-1.01	-0.155
COCCOC(=O)N1C(=O)[C@@]2(c3cc(C#Cc4ccc(OC)cc4)ccc31)[C@H](C(=O)Nc1nc3ccccc3s1)[C@H]1C(=O)O[C@H](c3ccccc3)[C@H](c3ccccc3)N1[C@@H]2c1ccccc1OCCO	0.484	1.05	0.0699	0.922	1.32	1.04	-1.75	0.973	0.883	-1.76 (inactive)	0.0516	-4.28 (inactive)	-1.6 (inactive)	-1.7 (inactive)	-1.44 (inactive)	0.299	-0.0566	0.245	0.243	1.34
C=C(COC)C(=O)CC[C@@H](OC(=O)c1cccnc1)c1cccc(OCCO)c1	-0.007	0.23	-0.437	-1.48	1.29	0.773	0.525	1.19	0.981	-2.86 (inactive)	0.0666	-0.864 (inactive)	-0.652 (inactive)	8.15 (active)	5.43 (inactive)	-0.296	-0.127	0.653	0.778	1.37
COC(=O)[C@@H]1N=C(c2ccc(OCCCO)cc2)O[C@@H]1c1ccccc1CN=[N+]=[N-]	-0.125	0.943	0.841	0.38	0.233	-0.633	0.22	-0.119	0.939	-0.0813 (inactive)	-0.257	-1.04 (inactive)	-0.245 (inactive)	-0.268 (inactive)	0.0126 (inactive)	0.551	0.177	-1.73	-0.938	0.0121
CCCCC(=C=CC[C@H](O)c1ccc(OCCO)cc1)C[C@H](O)c1ccccn1	1.67	1.13	0.26	0.963	1.27	1.54	1.27	0.885	0.266	-2.27 (inactive)	0.259	-0.671 (inactive)	0.229 (inactive)	5.13 (inactive)	-0.533 (inactive)	-0.319	0.0398	0.215	1.58	1.17
C=CCC(OC(C)=O)[C@@H]1[C@@H](N(Cc2ccc(-c3ccccc3)cc2)C(=O)c2ccc(-c3ccccc3)cc2)c2cc(OCCCO)ccc2N1C(=O)c1ccc2ccccc2n1 (stereo not given in full)	-0.513	0.907	0.879	-0.239	0.548	0.051	1.61	-0.101	0.152	-1.46 (inactive)	-0.0949	0.115 (inactive)	0.196 (inactive)	0.992 (inactive)	0.705 (inactive)	0.21	0.333	-0.178	0.342	0.767
COCCn1c(C(=O)N2CCCC2)cc2c1C[C@H]1CN(C(=O)c3ccccc3)[C@@](Cc3ccccc3)(C(=O)OC)[C@@H]21	1.09	0.822	1.54	0.948	0.298	0.121	0.109	0.334	1.11	2.58 (inactive)	0.576	-1.01 (inactive)	-0.784 (inactive)	-0.182 (inactive)	-0.034 (inactive)	0.393	0.679	0.22	1.18	-0.193
CCOC(=O)C[C@H]1[C@H](OC(=O)c2ccc(-c3ccccc3)cc2)[C@@H](NC(=O)c2ccc3ccccc3c2)c2cc(OCCCO)ccc2N1C(=O)c1ccccc1	0.137	1.05	0.19	0.118	0.0533	0.831	0.257	0.669	0.3	0.61 (inactive)	0.247	-0.433 (inactive)	0.0625 (inactive)	0.544 (inactive)	1.09 (inactive)	0.114	0.0497	0.742	0.988	0.27
CCOC(=O)C1=CC[C@@H](c2ccccc2)N(S(=O)(=O)c2ccc(C)cc2)[C@H]1C#N	0.806	1.2	0.721	0.986	-0.33	-0.162	-0.604	-0.565	0.517	-0.227 (inactive)	0.114	-1.82 (inactive)	0.184 (inactive)	-0.48 (inactive)	3.56 (inactive)	0.93	0.134	0.0439	0.189	-0.707
C[C@]1(C(=O)NCC(F)(F)F)c2ccccc2C(=O)N(Cc2ccc(OC(F)(F)F)cc2)[C@H]1c1ccc(CO)cc1	0.781	0.269	0.273	0.0709	1.13	0.358	-0.274	0.369	0.314	-0.219 (inactive)	-0.151	-2.8 (inactive)	0.382 (inactive)	0.324 (inactive)	1.3 (inactive)	0.0803	-0.128	-0.906	0.7	0.31
